High-throughput results as filed in PubChem BioAssay.
The list is not random: actives were taken first. Their share in the collection is about 4.8%.
SMARCA2 act – SMARCA2 (BRM) function activators, primary screen, cell-based, luminescence, high throughput; MG213 cells, MMTV-luciferase reporter, dexamethasone, overnight; hit rate 1% among 370,000; activation, % at 9.1 µM; AID 652017, 2013; in the data active = activation above about 7.8%
hgDAF12 agonist – H. glycines DAF-12 receptor agonists, primary screen, cell-based, luminescence, HEK293, GAL4 fusion, UAS-luciferase. Nuclear hormone receptor DAF-12 (Heterodera glycines), GAL4 fusion. HEK293 GAL4-hgDAF12 UAS-luciferase reporter, agonist luminescence; normalized to butyrate control. activation, % at 6.8 µM. hit rate 1.8% among 370,000. AID 687014, 2013;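 active = activation above a cutoff set at the mean of all screened compounds plus 3 SD, cut at about 10% in these data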
DAX1 inh-1 – DAX1 (NR0B1) inhibitors on StAR promoter, primary screen, cell-based, luminescence, SF-1 (NR5A1), full-length DAX-1; inhibition, % at 6.8 µM; HEK293T StAR-luciferase reporter, SF-1/DAX-1 repression relief; hit rate 1.1% among 370,000; AID 652010, 2013;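 active = inhibition above the mean over all tested compounds plus 3 SD, cut at about 3.6% in these data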;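 note: higher inhibition means more luminescence from relief of DAX-1 repression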
DAX1 inh-2 – DAX1 (NR0B1) inhibitors, primary screen, cell-based, HEK293, Gal4-DAX1, luciferase luminescence. HEK293 Gal4-DAX1 luciferase reporter. AID 504766, 2011. Nuclear receptor subfamily 0 group B member 1 (Homo sapiens), P51843. inhibition, % at 6.75 µM. hit rate 0.99% among 340,000;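 active = inhibition above the mean over all tested compounds plus 3 SD, cut at about 4.2% in these data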;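 note: inhibition shows as a rise in luminescence from relieved DAX1 repression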
Target sequence (P51843 207-470 limits assumed): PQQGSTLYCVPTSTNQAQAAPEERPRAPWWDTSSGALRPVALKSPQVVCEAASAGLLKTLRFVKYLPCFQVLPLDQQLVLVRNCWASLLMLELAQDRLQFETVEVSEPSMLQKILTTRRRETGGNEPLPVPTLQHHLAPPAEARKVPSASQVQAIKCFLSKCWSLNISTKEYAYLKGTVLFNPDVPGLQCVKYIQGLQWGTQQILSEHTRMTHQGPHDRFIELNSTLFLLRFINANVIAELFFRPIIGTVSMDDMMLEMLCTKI
hcDAF12 agonist – H. contortus DAF-12 nuclear receptor activators, primary screen, cell-based, luminescence, HEK293, lit1-tk-luc reporter | HEK293 hcDAF-12 lit1-tk-luc reporter; 0% DMSO, 100% Δ7-dafachronic acid | activation, % at 6.8 µM | hit rate 1.4% among 370,000;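 active = activation above the mean of all tested compounds plus 3 SD, cut at about 5.5% in these data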
ssDAF12 agonist – S. stercoralis DAF-12 nuclear receptor activators, primary screen, cell-based, luminescence, HEK293, GRIP1 co-expression, lit1-tk-luc. HEK293 ssDAF-12/GRIP1 lit1-tk-luc reporter; % of 3 µM dafachronic acid response. hit rate 1% among 370,000. AID 652126, 2013. Nuclear hormone receptor DAF-12 (Strongyloides stercoralis). activation, % at 6.8 µM;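 active = activation above the mean over all tested compounds plus 3 SD, cut at about 0.9% in these data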
SMARCA2 conf – SMARCA2 (BRM) function activators, confirmation, cell-based, luminescence, triplicate; hit rate 30% among 3,500; activation, % at 9.1 µM; MG213 cells, MMTV-luciferase with dexamethasone, overnight; MG213 cells expressing E1A, Rb sequestered; DMSO wells 0%, reference activator 100%; shares compounds with SMARCA2 act;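 active = activation above its plate's cutoff, the mean activation of tested wells plus 3 SD, cut at about 7.9% in these data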
GAL4-VP16 Luc – GAL4-VP16 luciferase reporter activation, counter-screen for SMARCA2 (BRM) activator project, cell-based, pG5luc, luminescence, high throughput; shares compounds with SMARCA2 act; HEK293 GAL4-VP16 pG5luc reporter; scaled: DMSO wells 0%, SAHA wells 100%; activation, % at 9.1 µM; hit rate 41% among 3,500;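 active = activation above the solvent-only control well mean plus 3 SD, averaged across control plates, cut at about 5.2% in these data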
Of the large screens only hits and unclear results are named; the others gave an inactive call (follow-up assays come after a bar, where shown).

COc1cccc(-c2onc3ccc(C(C)=O)cc23)c1	SMARCA2 act 8.4 | SMARCA2 conf inactive | GAL4-VP16 Luc inactive
COC(=O)c1ccc2[nH]c(C(C)(C)O)c(C)c2c1	SMARCA2 act 8.2 | SMARCA2 conf inactive | GAL4-VP16 Luc inactive
COc1ccc2c3c(cccc13)C(=O)N(O)C2=O	SMARCA2 act 9.0 | SMARCA2 conf 44.4 | GAL4-VP16 Luc inactive
Cc1ccc(NC(=O)c2ccc(F)cc2)cc1S(=O)(=O)N1CCCCCC1	none
O=C(O)c1ccc(Cl)c(NCc2cccs2)c1	none
CC(=O)c1cnc2nc(SCc3ccccc3)nn2c1C	SMARCA2 act 11.3 | SMARCA2 conf inactive | GAL4-VP16 Luc 10.2
CC1CCc2nc(NC(=O)c3ccco3)sc2C1 (configuration not stated)	none
O=C1C=C(c2cccs2)C[C@H](c2ccccc2)[C@H]1n1nnc([N+](=O)[O-])n1	SMARCA2 act 8.3 | SMARCA2 conf 8.3 | GAL4-VP16 Luc inactive
CCOC(=O)N1CCC(NC(=O)Cn2ncc3ccccc32)CC1	none
Cn1c(=O)c(C(=O)NC2CCCCCCC2)c(O)c2ccccc21	none
COc1ccc(C2=NN(C(=O)CN3CCCCC3)C(c3ccc(C)cc3)C2)cc1 (configuration not stated)	none
O=C1c2ccccc2NC(c2ccccc2Br)N1CCCN1CCOCC1 (configuration not stated)	SMARCA2 act 8.1 | SMARCA2 conf inactive | GAL4-VP16 Luc inactive
CCO[C@H]1OC(C(=O)N2CCN(Cc3ccccc3)CC2)=C[C@@H](c2ccc(C(F)(F)F)cc2)[C@@H]1CCCO	none
CCCCCOC(=O)Nc1ccc(S(=O)(=O)Nn2cnnc2)cc1	none
O=P(Cc1cc[n+]([O-])cc1)(c1ccccc1)c1ccccc1	none
COc1ccc(/C=C/C(=O)Nc2cc(C)nn2-c2nc3ccccc3[nH]2)cc1	none
NS(=O)(=O)c1ccc(CCNS(=O)(=O)c2ccccc2)cc1	none
CCSc1nnc(NC(=O)c2ccccc2)s1	SMARCA2 act 11 | SMARCA2 conf inactive | GAL4-VP16 Luc 5.5
CCOC(=O)c1cnc2c(C(=O)OC)cccc2c1NCc1ccco1	SMARCA2 act 8.0 | SMARCA2 conf inactive | GAL4-VP16 Luc inactive
O=C(Nc1nc2c(s1)CN(Cc1ccccc1)CC2)C1CCC1	none
C/C(=N\NC(=O)Cc1c(C)[nH][nH]c1=O)c1ccc(Cl)c(Cl)c1	SMARCA2 act 8.0 | SMARCA2 conf inactive | GAL4-VP16 Luc inactive
O=C(Cc1ccccc1)N(c1ccc(F)cc1)C1C=CS(=O)(=O)C1 (configuration not stated)	SMARCA2 act 9.9 | SMARCA2 conf inactive | GAL4-VP16 Luc inactive
NS(=O)(=O)c1ccc(NC(=O)COC(=O)CC2Sc3ccccc3NC2=O)cc1 (configuration not stated)	none
CCOC(=O)CC(NS(=O)(=O)c1ccc(NC(C)=O)cc1)c1ccc(OCC)cc1 (configuration not stated)	none
C=CCOc1ccc2oc(=O)cc(C)c2c1	SMARCA2 act 10 | SMARCA2 conf inactive | GAL4-VP16 Luc inactive
Cc1nc(NC(=O)C2CC2)sc1C(=O)Nc1ccc(Br)cc1	none
C=CCNc1nc(N)c(C(=O)c2ccc3c(c2)OCO3)s1	none
COc1cccc(CC2(CO)CCCN(Cc3cn(C)c4ccccc34)C2)c1 (configuration not stated)	none
